Compound activity: PubChem BioAssay, Johns Hopkins Ion Channel Center
KCNQ2 enhance – potentiators of rat KCNQ2 potassium channel; CHO-K1 KCNQ2, FluxOR thallium flux fluorescence; active compounds read high; 310,000 compounds, 0.54% hits; O88943; B-score at 10 µM;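 active means fluorescence ratio B-score at least 3 SD of library B-scores, with initial fluorescence B-score within 3 of them, cut at about 5.3 in these data; same plate scores as AID 2156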;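 further: B-score of peak minus minimum over baseline fluorescence ratio after K+ and Tl+ stimulus; positive B-score means potentiation of KCNQ2 with more thallium influx and brighter signal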
KCNQ2 inh – inhibitors of rat KCNQ2 potassium channel | O88943 | CHO-K1 KCNQ2, FluxOR thallium flux, 20 min; active compounds read low | B-score at 10 µM | 310,000 compounds, 1.1% hits | AID 2156;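 active means fluorescence ratio B-score at most minus 3 library SDs, with starting brightness B-score within 2 library SDs, cut at about -5.5 in these data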
KCNQ2 inh conf – rat KCNQ2 channel inhibition, confirmatory screen; KCNQ2-expressing cells, thallium flux; active compounds read low; activity change, negative = inhibition, % at 10 µM; 1,000 compounds, 57% hits; shares compounds with KCNQ2 inh;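 further: 0% = vehicle wells and values are ratio percent relative to vehicle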
KCNQ1 spec – KCNQ2 inhibitor that also affects human KCNQ1 channel. AID 493026. activity change, negative = inhibition, % at 10 µM. shares compounds with KCNQ2 inh. KCNQ1-expressing cells, FluxOR thallium flux fluorescence; active compounds read low. 1,000 compounds, 15% hits;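 active means activity change at least 3 SD of negative controls below their mean in both duplicate wells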;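 further: CHO cells stably transfected with KCNQ1 and depolarized by potassium stimulus; peak minus minimum fluorescence over baseline after thallium addition; 0% = vehicle negative control and -100% = blank without thallium stimulus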
Target sequence (P51787 whole entry, looked up): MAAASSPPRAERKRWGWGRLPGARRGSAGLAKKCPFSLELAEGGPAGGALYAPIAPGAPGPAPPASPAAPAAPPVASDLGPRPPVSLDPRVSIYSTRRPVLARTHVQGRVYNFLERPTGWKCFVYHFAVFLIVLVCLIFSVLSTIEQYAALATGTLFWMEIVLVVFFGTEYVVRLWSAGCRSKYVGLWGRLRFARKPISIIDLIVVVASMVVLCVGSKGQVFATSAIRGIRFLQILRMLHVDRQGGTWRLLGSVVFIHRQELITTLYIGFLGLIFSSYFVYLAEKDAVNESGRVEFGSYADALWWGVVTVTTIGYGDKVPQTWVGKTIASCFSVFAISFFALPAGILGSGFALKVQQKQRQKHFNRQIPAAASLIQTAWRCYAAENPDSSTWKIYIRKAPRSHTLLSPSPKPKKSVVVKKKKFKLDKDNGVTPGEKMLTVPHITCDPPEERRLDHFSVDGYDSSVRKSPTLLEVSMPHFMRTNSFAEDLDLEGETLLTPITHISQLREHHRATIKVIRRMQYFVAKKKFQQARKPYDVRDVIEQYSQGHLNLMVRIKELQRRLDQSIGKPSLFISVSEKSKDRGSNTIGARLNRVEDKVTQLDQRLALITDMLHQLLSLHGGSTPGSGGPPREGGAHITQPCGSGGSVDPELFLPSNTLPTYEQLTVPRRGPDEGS
CHO Tl ctr – activity in parental CHO cells lacking KCNQ2; shares compounds with KCNQ2 inh; thallium flux counter-screen; active compounds read low; activity change, % at 10 µM; 1,000 compounds, 14% hits; AID 493029;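 further: 0% = vehicle negative controls with stimulus buffer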
KCNQ2 inh confirm – rat KCNQ2 inhibition confirmed by electrophysiology. AID 588531. shares compounds with KCNQ2 inh. KCNQ2-expressing cells, automated patch clamp current. calls only at 10 µM. 550 compounds, 49% hits
* hit, by the source's call; i = inactive; · = not tested or not shown; + = active, no number. The list is not random: actives were taken first. Their share in the collection is about 1.6%. Unless noted, how the calls were made is not given here.

SMILES	KCNQ2 enhance	KCNQ2 inh	KCNQ2 inh conf	KCNQ1 spec	CHO Tl ctr	others
Cc1ccccc1OCCn1cc(C(=O)C(=O)N2CCOCC2)c2ccccc21	-8.5	-8.5*	-33%*	i	i	KCNQ2 inh confirm=+
Cc1cccc(N(C)S(=O)(=O)c2ccc(-c3cc(C)no3)s2)c1	-7	-7*	i	i	i
O=C(Nc1ccc(S(=O)(=O)Nc2ccnn2-c2ccccc2)cc1)C(F)(F)F	0.41	i	·	·	·
CC(=O)Nc1cc(C(=O)N(C)Cc2ccccc2)ccc1S(=O)(=O)c1ccc(C)cc1	·	i	·	·	·
CCCc1cc(=O)[nH]c(SCCc2ccccc2)n1	1.4	i	·	·	·
CN(C)C(C(=O)Nc1cc(Cl)cc(Cl)c1)c1ccccc1 (stereo not drawn)	-8.3	-8.3*	-29%*	i	i	KCNQ2 inh confirm=+
NC(=O)c1ccc(NC(=O)COC(=O)C2(c3ccccc3F)CCCC2)cc1	1.9	i	·	·	·
Cc1ccc(O)c(C(=O)c2cnc3c(c2)COc2ccc(C)cc2-3)c1	-6.8	-6.8*	i	i	i
O=C1CN(C(=O)COc2ccc(Br)cc2)c2ccccc2N1	·	i	·	·	·
Cc1ccc(-c2cc(C(=O)NCc3ccco3)c3ccccc3n2)o1	·	i	·	·	·
Cc1ccc(S(=O)(=O)N(C)CC(O)Cn2c3ccccc3c3ccccc32)cc1 (stereo not drawn)	·	i	·	·	·
CC(NC(=O)c1cccs1)C(S)c1ccccc1 (stereo not drawn)	-11	-11*	i	i	i
O=C(c1cc2ccccc2o1)N(Cc1ccco1)Cc1cccs1	-12	-12*	-41%*	-40%*	-32%*	KCNQ2 inh confirm=i
COc1cc(C(=S)N2CCOCC2)ccc1OC(=O)c1cc(OC)c(OC)c(OC)c1	0.23	i	·	·	·
COc1ccc(NC(=O)c2cccc(N3C(=O)C4CC=C(C)CC4C3=O)c2)c(OC)c1 (stereo not drawn)	·	i	·	·	·
CC(C)(C)OC(=O)N1CCC[C@H]1c1nnc(SCc2ccc(Cl)cc2Cl)o1	-7.2	-7.2*	i	i	i
COc1ccccc1-c1cc(C(F)(F)F)nc(N2CCCCC2)n1	-9.7	-9.7*	i	i	i
COCCN(Cc1ccccc1)C(=O)c1cc(-c2ccc(OC)c(OC)c2)nc2ccccc12	-8.9	-8.9*	-30%*	i	i	KCNQ2 inh confirm=+
O=C(Nc1ccccc1)N1CCc2ccccc21	·	i	·	·	·
O=C(c1cn(-c2ccccc2)nc1-c1cccs1)N(CCO)Cc1ccccc1	-7.5	-7.5*	i	i	i
O=C1NN(c2ccccc2)C(=O)/C1=C/c1coc2ccccc2c1=O	·	i	·	·	·
O=C(Cn1ccc2ccccc2c1=O)NCC(=O)Nc1ccc(F)cc1F	·	i	·	·	·
COc1ccc(Cl)cc1NC(=O)Cn1nnc(C(=O)NCc2ccc3c(c2)OCO3)c1N	0.02	i	·	·	·
Cc1ccc(NS(=O)(=O)c2cccc(C(=O)NCC3CCCO3)c2)cc1 (stereo not drawn)	·	i	·	·	·
O=C(/C=C/c1ccccc1Cl)c1cccnc1	-8	-8*	-36%*	-32%*	-32%*	KCNQ2 inh confirm=i
SMILES	KCNQ2 enhance	KCNQ2 inh	KCNQ2 inh conf	KCNQ1 spec	CHO Tl ctr	others
CCCCCCCC[n+]1cccc2c3ccccc3ccc21	0.04	i	·	·	·
CCOC(=O)c1ccc(Nc2ncnc3ccc(C)cc23)cc1	0.62	i	·	·	·
CCCc1cc(C(=O)N(C2CCCCC2)C2CCCCC2)no1	-7.4	-7.4*	i	i	i
CCCn1c(=O)c(C(=O)NC(C)c2ccccc2)c(O)c2ccccc21 (stereo not drawn)	-11	-11*	i	i	i
COc1ccc(Nc2nc(-c3cccs3)nc3ccccc23)cc1S(=O)(=O)N1CCOCC1	·	i	·	·	·
CSc1nccc(NC(=O)c2cccc(Br)c2)n1	3.5	i	·	·	·
Cc1ccc2c(C)c(C(=O)N3CCN(c4ncccn4)CC3)oc2c1C	-8.6	-8.6*	-29%*	i	i	KCNQ2 inh confirm=+
Cc1cc(C)n(C(=O)c2ccc([N+](=O)[O-])cc2Cl)n1	·	i	·	·	·
CCc1ccc2c(CN3CCN(Cc4ccccc4)CC3)cc(=O)oc2c1	·	i	·	·	·
CN(CC(=O)Nc1n[nH]c(=S)s1)S(=O)(=O)c1cccc2cccnc12	·	i	·	·	·
Cc1ccc(CNS(=O)(=O)c2cc3c4c(c2)C(C)C(=O)N4CCC3)cc1 (stereo not drawn)	·	i	·	·	·
O=C(CCN1CCCC1Cc1ccccc1)c1ccc2c(c1)OCCO2 (stereo not drawn)	-7.9	-7.9*	-35%*	-30%*	-24%*	KCNQ2 inh confirm=+
Cc1ccc(C(=O)NCC(=O)OCC(=O)N(CC(C)C)c2c(N)n(Cc3ccccc3)c(=O)[nH]c2=O)cc1	·	i	·	·	·
COc1ccccc1Nc1nc(NCCO)c2ccccc2n1	0.03	i	·	·	·
CC(C)(C)c1ccc(-c2nnc(SCCC#N)n2C2CCCC2)cc1	-8.5	-8.5*	-28%*	i	i	KCNQ2 inh confirm=i
CC1(C)CC2CC(C)(CN2C(=O)NC(=O)c2ccccc2)C1 (stereo not drawn)	·	i	·	·	·
Nc1nc(=S)c2ncn(C3CCCC3)c2[nH]1	0.34	i	·	·	·
CS(=O)(=O)c1ccc(C(=O)N(CCc2ccccc2)Cc2ccccc2)cc1	·	i	·	·	·
O=S(=O)(c1ccccc1)N(CC(O)Cn1c2ccccc2c2ccccc21)c1ccccc1 (stereo not drawn)	-9.6	-9.6*	i	i	i
Cc1ccc(F)cc1CNC(=O)C1CCC(=O)N(CC2CCCCC2)C1 (stereo not drawn)	·	i	·	·	·
CCOC(=O)c1c(-c2ccc(-c3ccccc3)cc2)csc1NC(=O)CNCCN(C)C	-8.8	-8.8*	i	i	i
CCCSc1nc(NCc2ccco2)c2c3c(sc2n1)COC(C)(C)C3	-9.8	-9.8*	i	i	i
CC1CCN(C(=O)COC(=O)Cc2ccc(Br)cc2)CC1	·	i	·	·	·
CC(=O)c1c(C)[nH]c(C(=O)Nc2nc(-c3ccc(Cl)cc3)cs2)c1C	0.73	i	·	·	·
CCNc1nc(NCC)n2c(SCC(=O)c3ccccc3F)nnc2n1	1.8	i	·	·	·
CC1(CCBr)C(=O)N(c2ccccc2)c2ccccc21 (stereo not drawn)	·	i	·	·	·
CN(C)c1ccc(-n2cccc2/C=C/[N+](=O)[O-])cc1	·	i	·	·	·
COc1ccc(NC(=O)[C@H](Cc2c[nH]c3ccccc23)NC(=O)[C@@H]2Cc3ccccc3CN2)cc1	·	i	·	·	·
Cc1cc(Oc2ccccc2)nc(SCC(=O)Nc2ccccc2)n1	·	i	·	·	·
O=C1C2CCCN2C(=S)N1c1ccc(Cl)cc1 (stereo not drawn)	·	i	·	·	·
